# This is part of a sample that, as a whole, favours compounds with a hit. Of some 79,000 tested, about 15% had one in any assay. Values without a mark were called inactive. The source made the active and inactive calls. Cut-off read from the data, not from the text of the source: active = growth inhibition above about 70%; inactive = the rest.
# What was measured:
# [1] = NCI Yeast Anticancer Drug Screen. Data for the rad52 strain (AID 147);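 note: 0% = growth of vehicle-treated control cultures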; settings: S. cerevisiae rad52 mutant growth inhibition, hits give high values
# Method in brief: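 Inhibition of yeast growth, referenced to vehicle controls, was the measured output for a strain with defective DNA damage repair.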
# [2] = NCI Yeast Anticancer Drug Screen. Data for the wt1 strain (AID 149);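 note: 0% = growth of vehicle-treated wt1 cultures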; settings: S. cerevisiae wt1 strain (SPY 50644) growth inhibition, hits give high values
# Method in brief: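 Readout: yeast growth inhibition, normalised to vehicle controls, in the wt1 strain exposed to test compounds.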
# [3] = NCI Yeast Anticancer Drug Screen. Data for the rad50EPP+ strain (AID 151);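 note: 0% = growth of vehicle-treated control cultures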; settings: S. cerevisiae rad50 mutant strain, hits give high values
# Method in brief: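 Genetically defined yeast (rad50EPP+, DNA damage repair alteration) is grown with compound, and inhibition of growth is expressed relative to vehicle-treated controls.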
# [4] = NCI Yeast Anticancer Drug Screen. Data for the mgt1 strain (AID 153); settings: S. cerevisiae mgt1 mutant growth inhibition, hits give high values
# Method in brief: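 In the mgt1 strain, test compounds were added and growth inhibition was determined relative to vehicle-treated controls.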
# [5] = NCI Yeast Anticancer Drug Screen. Data for the rad50 strain (AID 155);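 note: 0% = growth of vehicle-only cultures of the same strain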; settings: S. cerevisiae rad50 strain growth inhibition, hits give high values
# Method in brief: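 Compounds were tested on a yeast strain with an engineered DNA damage repair alteration; the reported value is growth inhibition normalised to vehicle treatment.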
# [6] = NCI Yeast Anticancer Drug Screen. Data for the mec2-1 strain (AID 157); settings: S. cerevisiae mec2-1 strain, hits give high values
# Method in brief: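 Each compound was tested on mec2-1 yeast, a strain altered in DNA damage repair or cell cycle control. Growth inhibition is reported relative to vehicle.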
# [7] = NCI Yeast Anticancer Drug Screen. Data for the sgs1 mgt1 strain (AID 161);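 note: 0% = growth of cultures given vehicle only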; settings: S. cerevisiae sgs1 mgt1 strain, hits give high values
# Method in brief: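 Mutant yeast exposed to compound; growth scored against vehicle-only wells.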
# [8] = NCI Yeast Anticancer Drug Screen. Data for the CLN2oe strain (AID 163);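 note: 0% = growth of vehicle-only control cultures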; settings: S. cerevisiae CLN2oe strain, hits give high values
# Method in brief: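 First, the altered yeast strain was treated with each compound; second, its growth was measured; finally, inhibition was derived by comparison with vehicle controls.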
# [9] = NCI Yeast Anticancer Drug Screen. Data for the cln2 rad14 strain (AID 165);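 note: 0% = growth equal to vehicle treated cultures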; settings: S. cerevisiae cln2 rad14 strain, hits give high values
# Method in brief: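 Test compounds were added to cln2 rad14 yeast cultures; inhibition of growth was then determined by comparison with vehicle treatment.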
# [10] = NCI Yeast Anticancer Drug Screen. Data for the bub3 strain (AID 167); settings: S. cerevisiae bub3 mutant strain, hits give high values
# Method in brief: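 Growth of a checkpoint-deficient yeast mutant is measured after compound exposure. Values represent inhibition relative to vehicle.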
# [11] = NCI Yeast Anticancer Drug Screen. Data for the wt2 strain (AID 169);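 note: 0% = growth of vehicle-treated yeast cultures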; settings: S. cerevisiae wt2 strain growth inhibition, hits give high values
# Method in brief: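 The panel's yeast strains carry defined changes in DNA repair or cell cycle genes. Each strain is grown with compound, and growth loss is scored relative to vehicle.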
# [12] = NCI Yeast Anticancer Drug Screen. Data for the mlh1 strain (AID 171);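 note: 0% = growth of vehicle-treated control cultures of the same strain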; settings: S. cerevisiae mlh1 strain growth inhibition, hits give high values
# Method in brief: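 Inhibition values reflect reduced yeast growth in the presence of compound, referenced to vehicle controls, using a strain chosen for its alteration in DNA repair or cell cycle control.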
# [13] = NCI Yeast Anticancer Drug Screen. Data for the mlh1 rad18 strain (AID 175); settings: S. cerevisiae mlh1 rad18 strain growth inhibition, hits give high values
# Method in brief: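 Inhibition values reflect reduced growth of mutant yeast versus vehicle-treated controls following compound exposure; the mutations affect DNA damage repair.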
# [14] = NCI Yeast Anticancer Drug Screen. Data for the rad18 strain (AID 177); settings: S. cerevisiae rad18 mutant growth inhibition, hits give high values
# Method in brief: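 Steps: expose repair-mutant yeast to compound; measure growth; express as inhibition relative to vehicle control.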
# [15] = at 5.0 µM (retest, dose inferred, filed as 0.5)
# [16] = at 50.0 µM (retest, dose inferred, filed as 5.0)
compound,measurement,setting,value
O=S(=O)(O)c1ccc(Cl)cc1.[Cd],growth inhibition,[1]; at 1.2 µM,3%
same,growth inhibition,[1]; at 3.7 µM,9%
same,growth inhibition,[1]; at 11.0 µM,35%
same,growth inhibition,[1]; at 33.0 µM,50%
same,growth inhibition,[1]; at 100.0 µM,66%
same,growth inhibition,[2]; at 1.2 µM,2%
same,growth inhibition,[2]; at 3.7 µM,11%
same,growth inhibition,[2]; at 11.0 µM,25%
same,growth inhibition,[2]; at 33.0 µM,55%
same,growth inhibition,[2]; at 100.0 µM,73% (active)
same,growth inhibition,[3]; at 1.2 µM,9%
same,growth inhibition,[3]; at 3.7 µM,14%
same,growth inhibition,[3]; at 11.0 µM,23%
same,growth inhibition,[3]; at 33.0 µM,56%
same,growth inhibition,[3]; at 100.0 µM,75% (active)
same,growth inhibition,[4]; at 1.2 µM,0%
same,growth inhibition,[4]; at 3.7 µM,15%
same,growth inhibition,[4]; at 11.0 µM,27%
same,growth inhibition,[4]; at 33.0 µM,55%
same,growth inhibition,[4]; at 100.0 µM,77% (active)
same,growth inhibition,[5]; at 1.2 µM,-2%
same,growth inhibition,[5]; at 3.7 µM,15%
same,growth inhibition,[5]; [15],25%
same,growth inhibition,[5]; at 11.0 µM,47%
same,growth inhibition,[5]; at 33.0 µM,73% (active)
same,growth inhibition,[5]; [16],46%
same,growth inhibition,[5]; at 50.0 µM,57.1%
same,growth inhibition,[5]; at 100.0 µM,84% (active)
same,growth inhibition,[6]; at 1.2 µM,-2%
same,growth inhibition,[6]; at 3.7 µM,5%
same,growth inhibition,[6]; [15],6%
same,growth inhibition,[6]; at 11.0 µM,14%
same,growth inhibition,[6]; at 33.0 µM,25%
same,growth inhibition,[6]; [16],46%
same,growth inhibition,[6]; at 50.0 µM,39.4%
same,growth inhibition,[6]; at 100.0 µM,37%
same,growth inhibition,[7]; [15],23%
same,growth inhibition,[7]; [16],53%
same,growth inhibition,[7]; at 50.0 µM,50.5%
same,growth inhibition,[8]; at 1.2 µM,-18%
same,growth inhibition,[8]; at 3.7 µM,-17%
same,growth inhibition,[8]; at 11.0 µM,-6%
same,growth inhibition,[8]; at 33.0 µM,8%
same,growth inhibition,[8]; at 100.0 µM,20%
same,growth inhibition,[9]; [15],8%
same,growth inhibition,[9]; [16],11%
same,growth inhibition,[9]; at 50.0 µM,21.4%
same,growth inhibition,[10]; at 1.2 µM,-8%
same,growth inhibition,[10]; at 3.7 µM,8%
same,growth inhibition,[10]; [15],-6%
same,growth inhibition,[10]; at 11.0 µM,6%
same,growth inhibition,[10]; at 33.0 µM,19%
same,growth inhibition,[10]; [16],27%
same,growth inhibition,[10]; at 50.0 µM,2.7%
same,growth inhibition,[10]; at 100.0 µM,30%
same,growth inhibition,[11]; at 1.2 µM,2%
same,growth inhibition,[11]; at 3.7 µM,11%
same,growth inhibition,[11]; at 11.0 µM,20%
same,growth inhibition,[11]; at 33.0 µM,32%
same,growth inhibition,[11]; at 100.0 µM,44%
same,growth inhibition,[12]; at 1.2 µM,-1%
same,growth inhibition,[12]; at 3.7 µM,7%
same,growth inhibition,[12]; at 11.0 µM,17%
same,growth inhibition,[12]; at 33.0 µM,50%
same,growth inhibition,[12]; at 100.0 µM,82% (active)
same,growth inhibition,[13]; [15],24%
same,growth inhibition,[13]; [16],47%
same,growth inhibition,[13]; at 50.0 µM,59%
same,growth inhibition,[14]; at 1.2 µM,0%
same,growth inhibition,[14]; at 3.7 µM,8%
same,growth inhibition,[14]; at 11.0 µM,23%
same,growth inhibition,[14]; at 33.0 µM,44%
same,growth inhibition,[14]; at 100.0 µM,51%

# From PubChem BioAssay (NCI)
